Experimental findings from PubChem BioAssay are described below.

Calls of active or inactive are those of the source.

For experiment [1], the system named is Plasmodium falciparum Sir2 (PF13_0152, Sir2A). The experiment is described as follows: Plasmodium falciparum Sir2A binding compounds – biochemical, small-molecule microarray, 635 nm fluorescence, primary screen (AID 1098).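 Note: score merges spot fluorescence intensity with its signal-to-noise ratio.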 As to conditions: fluorescence 635 nm, higher = more signal.
A short description of experiment [2]: probe aDKK1 binding to arrayed compounds – biochemical, biotinylated probe, 635/667 nm fluorescence, primary screen (AID 1099).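 Note: score merges 667nm spot fluorescence with signal to noise across triplicate slides.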 As to conditions: small-molecule microarray, higher = more signal.
Experiment [3] in a line: probe aCHRDL2 binding to arrayed compounds – biochemical, biotinylated probe, 635/667 nm fluorescence, primary screen (AID 1100). As to conditions: small-molecule microarray, higher = more signal.
Experiment [4] can be described thus: change in splice reporter luminescence, either direction, cell-based, HEK293, spliceosome inhibition project, primary screen (AID 1101).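 Note: HEK293 cells carrying a splicing-competent luciferase reporter gene; test concentration not given here.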 As to conditions: HEK293 splicing luciferase reporter, 24 h, higher = more signal, called active from +8 up or from −8 down.
Experiment [5] has as its target Fibroblast growth factor 10 (Homo sapiens) (UniProt O15520). In words: compounds binding fibroblast growth factor 10 – biochemical, small-molecule microarray, 635 nm fluorescence, primary screen (AID 1102). The note with it: FGF10 binding, fluorescence 635 nm, higher = more signal.
For experiment [6], the system named is glycogen synthase kinase-3 (GSK3A per assay name; protocol says GSK3B). In words: compounds binding glycogen synthase kinase-3 – biochemical, small-molecule microarray, 635 nm fluorescence, GSK3A, primary screen (AID 1103). Note: the record names both GSK3A and GSK3B. As to conditions: fluorescence 635 nm, higher = more signal.
For experiment [7], the target named is Epidermal growth factor receptor (Homo sapiens) (UniProt P00533). The experiment is described as follows: compounds binding epidermal growth factor receptor – biochemical, small-molecule microarray, 635 nm fluorescence, primary screen (AID 1104).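 Note: score merges 667 nm emission intensity with spot signal to noise over triplicate slides.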 The note with it: EGFR binding, higher = more signal.
In experiment [8] the target is Follistatin-related protein 3 (Homo sapiens) (UniProt O95633). In words: compounds binding follistatin-related protein 3 – biochemical, small-molecule microarray, 635 nm fluorescence, primary screen (AID 1105).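 Note: score merges emission near 667 nm and signal to noise per printed spot across three slides.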 As to conditions: FSTL3 binding, higher = more signal.
The target in experiment [9] is Dickkopf-related protein 1 (Homo sapiens) (UniProt O94907). In words: small molecules binding DKK1 protein – biochemical, small-molecule microarray, 635 nm fluorescence scan, primary screen (AID 1106).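 Note: score merges emission near 667 nm with signal to noise over three replicate slides.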 The note with it: higher = more signal.
Experiment [10] concerns Inhibin beta A chain (activin A). In words: small molecules binding activin A – biochemical, small-molecule microarray, 635 nm fluorescence scan, primary screen (AID 1107).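 Note: mouse activin A protein probed at 4.33 µg/mL on printed slides; score merges bound-protein fluorescence near 667 nm with spot signal-to-noise.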 As to conditions: INHBA, higher = more signal.
The test system of experiment [11] is Human papillomavirus type 1a protein E7 (residues 44-93). The experiment is described as follows: small molecules binding HPV E7 44-93 – biochemical, small-molecule microarray, residues 44-93, 635 nm fluorescence, primary screen (AID 1108).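 Note: E7 fragment applied at 1 µg/mL in TBST for 1 h at 4 C; score combines spot fluorescence with its signal to noise ratio.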 The note with it: fluorescence 635 nm, higher = more signal.
Experiment [12] can be described thus: hepatitis C replication reporter changes, two-sided – Huh7 cells, luciferase reporter, HCV replication inhibitor project, primary screen (AID 1109).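 Note: huh7 hepatoma cells harbouring a luciferase neomycin HCV replicon reporter; luciferase luminescence as measure of HCV replicon replication; test concentration not given here.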 As to conditions: Huh7 HCV replicon luciferase reporter, 48 h; higher = more signal.
In experiment [13] the target is Left-right determination factor 2 (Homo sapiens) (UniProt O00292). In words: small molecules binding LEFTY2 protein – biochemical, small-molecule microarray, 635 nm fluorescence scan, primary screen (AID 1110). The note with it: higher = more signal.
Experiment [14] deals with Calmodulin-1 (Homo sapiens) (UniProt P0DP23). In words: small molecules binding calmodulin-1 with EGTA – biochemical, small-molecule microarray, Cy5-labelled CALM1, profiling panel (AID 1111).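 Note: labelled calmodulin applied in Tris saline Tween buffer holding calcium plus EGTA and DTT.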 The note with it: Cy5-CALM1 binding fluorescence, higher = more signal.
Experiment [15] shares this target. In words: small molecules binding Ca-loaded calmodulin-1 – biochemical, small-molecule microarray, Cy5-labelled CALM1, plus calcium, artefact control for SMM control-protein annotation, profiling panel (AID 1112).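 Note: score merges spot fluorescence with signal to noise from triplicate slides.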 As to conditions: Cy5-CALM1 binding fluorescence, higher = more signal.
Experiment [16] can be described thus: probe aWnt5a binding to arrayed compounds – biochemical, biotinylated probe, 635/667 nm fluorescence, primary screen (AID 1113).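 Note: score merges 667 nm fluorescence intensity with signal-to-noise per printed feature.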 The note with it: small-molecule microarray, higher = more signal.
Experiment [17] in a line: probe aShh binding to arrayed compounds – biochemical, biotinylated probe, 635/667 nm fluorescence, primary screen (AID 1114).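 Note: probe is biotin-labelled aShh protein from a stem cell growth factor screen; measures binding of labelled protein to compounds printed on the slide; score merges feature fluorescence at 667 nm with signal-to-noise.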 The note with it: small-molecule microarray, higher = more signal.
Experiment [18] can be described thus: probe aNog binding to arrayed compounds – biochemical, biotinylated probe, 635/667 nm fluorescence, primary screen (AID 1115).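 Note: probe is biotinylated aNog protein used at 0.15 µg/mL for 1 h at 4 C; z-score combines 667 nm fluorescence of each spot with its signal to noise.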 The note with it: small-molecule microarray, higher = more signal.
In experiment [19] the target is Torsin-1A-interacting protein 1 (Homo sapiens) (UniProt Q5JTV8). The experiment is described as follows: compound microarray binding of lysate hLAP1 – cell lysate, small-molecule microarray, COS7 lysate, 635/667 nm fluorescence, primary screen (AID 1116). As to conditions: 635 nm fluorescence, higher = more signal.
Experiment [20] concerns the target Alpha-bungarotoxin (Bungarus multicinctus) (UniProt P60615). In words: compounds binding labelled alpha-BTX control protein – biochemical, small-molecule microarray, Alexa647 label, 635/667 nm fluorescence, artefact control for SMM control protein annotation, profiling panel (AID 1117). As to conditions: alpha-BTX-A647 binding fluorescence, higher = more signal.

Chain of Follistatin-related protein 3 (Homo sapiens) (O95633 whole entry, looked up): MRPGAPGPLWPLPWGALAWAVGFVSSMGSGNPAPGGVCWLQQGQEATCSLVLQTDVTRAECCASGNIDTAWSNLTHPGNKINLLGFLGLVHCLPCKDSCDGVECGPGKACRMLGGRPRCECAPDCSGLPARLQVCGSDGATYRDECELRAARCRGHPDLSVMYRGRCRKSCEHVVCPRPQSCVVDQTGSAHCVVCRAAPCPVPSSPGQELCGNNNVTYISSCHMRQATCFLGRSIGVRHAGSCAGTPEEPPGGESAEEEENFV
Chain of Epidermal growth factor receptor (Homo sapiens) (P00533 whole entry, looked up): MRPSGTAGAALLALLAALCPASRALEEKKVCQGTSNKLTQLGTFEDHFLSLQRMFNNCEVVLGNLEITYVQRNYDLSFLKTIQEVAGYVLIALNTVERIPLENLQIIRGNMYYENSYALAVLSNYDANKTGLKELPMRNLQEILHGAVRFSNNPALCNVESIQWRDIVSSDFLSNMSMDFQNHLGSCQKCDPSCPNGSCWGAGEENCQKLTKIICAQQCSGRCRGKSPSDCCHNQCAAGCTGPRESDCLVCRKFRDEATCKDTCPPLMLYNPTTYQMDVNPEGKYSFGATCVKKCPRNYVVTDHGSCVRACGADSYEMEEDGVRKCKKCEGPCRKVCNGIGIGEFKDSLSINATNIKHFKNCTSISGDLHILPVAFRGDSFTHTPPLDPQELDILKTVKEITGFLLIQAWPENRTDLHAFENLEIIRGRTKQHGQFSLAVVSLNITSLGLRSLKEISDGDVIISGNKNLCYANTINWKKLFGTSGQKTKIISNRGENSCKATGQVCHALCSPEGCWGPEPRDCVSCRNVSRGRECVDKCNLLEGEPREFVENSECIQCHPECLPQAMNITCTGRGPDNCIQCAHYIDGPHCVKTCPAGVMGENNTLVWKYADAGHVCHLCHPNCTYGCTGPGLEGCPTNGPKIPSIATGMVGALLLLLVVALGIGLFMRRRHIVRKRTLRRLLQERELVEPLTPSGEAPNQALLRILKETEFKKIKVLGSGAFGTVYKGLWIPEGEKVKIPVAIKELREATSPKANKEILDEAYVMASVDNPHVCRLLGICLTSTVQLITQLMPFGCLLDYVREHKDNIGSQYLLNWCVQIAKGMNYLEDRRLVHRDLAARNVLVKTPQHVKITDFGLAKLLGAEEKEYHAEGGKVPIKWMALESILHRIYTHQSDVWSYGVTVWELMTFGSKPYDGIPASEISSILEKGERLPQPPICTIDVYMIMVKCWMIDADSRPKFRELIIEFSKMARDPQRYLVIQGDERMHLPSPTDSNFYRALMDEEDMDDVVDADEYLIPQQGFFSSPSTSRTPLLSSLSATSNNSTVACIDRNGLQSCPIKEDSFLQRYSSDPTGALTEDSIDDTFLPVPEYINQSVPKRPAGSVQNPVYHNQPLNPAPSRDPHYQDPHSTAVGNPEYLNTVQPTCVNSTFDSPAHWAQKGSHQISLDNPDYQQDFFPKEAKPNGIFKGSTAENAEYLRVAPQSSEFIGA
Chain of Left-right determination factor 2 (Homo sapiens) (O00292 whole entry, looked up): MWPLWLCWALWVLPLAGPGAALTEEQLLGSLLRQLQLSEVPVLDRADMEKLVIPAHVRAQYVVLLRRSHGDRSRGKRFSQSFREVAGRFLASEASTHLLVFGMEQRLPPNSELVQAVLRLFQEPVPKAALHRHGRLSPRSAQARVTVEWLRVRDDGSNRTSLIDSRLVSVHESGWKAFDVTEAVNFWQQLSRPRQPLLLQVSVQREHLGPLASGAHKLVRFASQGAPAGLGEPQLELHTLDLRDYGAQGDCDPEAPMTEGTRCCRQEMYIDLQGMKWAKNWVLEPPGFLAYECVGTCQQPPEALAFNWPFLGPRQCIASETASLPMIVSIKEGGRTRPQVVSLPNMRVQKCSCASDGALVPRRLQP
Chain of Fibroblast growth factor 10 (Homo sapiens) (O15520 whole entry, looked up): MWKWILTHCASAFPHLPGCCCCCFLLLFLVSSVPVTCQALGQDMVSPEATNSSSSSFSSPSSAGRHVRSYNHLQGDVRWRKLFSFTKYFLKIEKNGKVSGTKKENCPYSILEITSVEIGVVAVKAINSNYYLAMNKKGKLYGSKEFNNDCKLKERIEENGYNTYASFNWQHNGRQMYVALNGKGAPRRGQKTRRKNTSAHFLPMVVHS
Chain of Torsin-1A-interacting protein 1 (Homo sapiens) (Q5JTV8 whole entry, looked up): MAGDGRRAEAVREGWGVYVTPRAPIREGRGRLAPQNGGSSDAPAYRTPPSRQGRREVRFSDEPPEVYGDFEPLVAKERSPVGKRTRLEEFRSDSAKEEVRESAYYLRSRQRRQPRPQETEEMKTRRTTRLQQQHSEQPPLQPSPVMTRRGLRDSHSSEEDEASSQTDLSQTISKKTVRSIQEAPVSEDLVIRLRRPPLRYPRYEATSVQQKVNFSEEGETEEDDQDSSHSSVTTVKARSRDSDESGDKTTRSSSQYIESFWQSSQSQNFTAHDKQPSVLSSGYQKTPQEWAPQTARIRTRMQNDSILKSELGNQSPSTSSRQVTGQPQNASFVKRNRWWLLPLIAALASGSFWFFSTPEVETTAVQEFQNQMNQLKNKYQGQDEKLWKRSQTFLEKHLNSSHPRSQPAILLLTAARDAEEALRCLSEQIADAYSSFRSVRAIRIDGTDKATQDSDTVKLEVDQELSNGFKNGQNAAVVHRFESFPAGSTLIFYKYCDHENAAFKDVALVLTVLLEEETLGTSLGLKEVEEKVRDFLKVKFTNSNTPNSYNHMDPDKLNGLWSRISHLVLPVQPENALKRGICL
Chain of Dickkopf-related protein 1 (Homo sapiens) (O94907 whole entry, looked up): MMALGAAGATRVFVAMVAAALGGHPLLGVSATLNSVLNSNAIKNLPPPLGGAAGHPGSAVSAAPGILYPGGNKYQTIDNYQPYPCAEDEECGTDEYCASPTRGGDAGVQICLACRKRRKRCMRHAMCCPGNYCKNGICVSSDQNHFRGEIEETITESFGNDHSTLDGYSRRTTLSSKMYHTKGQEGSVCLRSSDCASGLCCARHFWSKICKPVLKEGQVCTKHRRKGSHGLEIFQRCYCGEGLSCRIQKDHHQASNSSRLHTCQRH
Chain of Alpha-bungarotoxin (Bungarus multicinctus) (P60615 whole entry, looked up): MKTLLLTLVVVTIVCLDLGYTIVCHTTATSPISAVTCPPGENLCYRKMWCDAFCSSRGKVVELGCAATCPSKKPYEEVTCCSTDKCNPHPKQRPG

Take `CC1(C)C2C=C(C(O)C3C=CC4C(=O)NC(=O)C4N3Nc3ccc(Cl)cc3Cl)C[C@@H]1C2` (stereo not given in full): the composite z-score in experiment [1] stood at 0.213; in [2], 1.05; in experiment [3], 1.16; in [5], 0.808; in experiment [6], 0.0644; in experiment [7], 0.27. For the same molecule, the composite z-score in experiment [8] was 0.745; in [9] it was -0.214; in [10] it was 1.08; in experiment [11] it was 0.772; in experiment [13], -0.0061; in experiment [14] it was 2.35. Moreover, the composite z-score in [15] is 1.01; in experiment [16], -0.006; in [17], 0.275; in [18] it was 0.503; in [19], 1.27; in [20], 1.31. For the same molecule, the z-score is 2.5 (inactive) in experiment [4] and -1.45 in [12].
Regarding `CN(C)CCCCCCNC(=O)[C@H]1C[C@H]2C(=O)N[C@@H](CCCCN)C(=O)N2[C@H]1c1cccc(OCCO)c1`, the composite z-score was 1.99 in [1]; 3.01 in experiment [2]; 1.72 in experiment [3]; 1.43 in experiment [5]; 1.48 in experiment [6]; 1.63 in [7]. Besides, the composite z-score in experiment [8] came to 1.65; in experiment [9], 2.49; in experiment [10] it was 1.43; in [11], 1.56; in experiment [13] it was 1.71; in experiment [14] it was 1.99. Besides, the composite z-score stood at 1.16 in [15]; 1.06 in [16]; 2.92 in [17]; 3.26 in [18]; 4.54 in experiment [19]; 2.52 in experiment [20]. The z-score in experiment [4] is -0.361 (inactive); in [12], 0.386.
For the molecule `CC(C)OC(=O)C=C1C[C@@H](c2ccccn2)O[C@@H](c2ccccn2)O1`, the composite z-score in [1] was -0.152; in experiment [2], -0.778; in [3] it was -1.68; in [5] it was 0.627; in experiment [6], 0.201; in experiment [7] it was 0.891. Moreover, the composite z-score in [8] was 1.1; in experiment [9], 1.47; in experiment [10] it was 1.21; in [11] it was -0.0187; in experiment [13], 1.05; in experiment [14], -1.38. Moreover, the composite z-score was -0.98 in experiment [15]; -0.0607 in experiment [16]; 0.489 in experiment [17]; -0.457 in experiment [18]; 0.429 in [19]; 0.6 in experiment [20]. In addition, the values for the z-score in [4] and in experiment [12] were 1.08 (inactive) and -0.884, respectively.
Take `CN(C)CCCC[C@@H]1NC(=O)[C@@H]2C[C@H](C(=O)NCCCCCCN)[C@H](c3cccc(OCCO)c3)N2C1=O`: the composite z-score in [1] was 0.891; in experiment [2] it was 0.956; in experiment [3], 0.584; in experiment [5] it was 0.894; in [6], 1.22; in [7] it was 0.0249. Further, the composite z-score in experiment [8] was 0.0587; in experiment [9], 0.603; in experiment [10], 0.6; in experiment [11], 1.29; in experiment [13] it was 0.45; in [14], 1.23. The composite z-score in [15] is 0.827; in experiment [16], -0.0455; in experiment [17], 0.876; in experiment [18] it was 1.13; in experiment [19], 2.88; in experiment [20], 2.63. In addition, the z-score in experiment [4] was -0.502 (inactive); in experiment [12], 0.484.
Turning to `C=CCOC(=O)[C@H]1[C@@H]2C(=O)O[C@@H](c3ccccc3)[C@@H](c3ccccc3)N2[C@@H](c2ccc(OCCOC(=O)[C@H]3C[C@H]4C(=O)N[C@@H](CCCCNC(C)=O)C(=O)N4[C@H]3c3ccc(O)cc3)cc2)[C@]12C(=O)Nc1ccc(I)cc12`, the composite z-score in experiment [1] is 1.33; in [2] it was -0.182; in [3] it was -0.717; in experiment [5], 0.707; in experiment [6] it was 1.11; in experiment [7], 0.506. Besides, the composite z-score is 1.26 in experiment [8]; 0.667 in experiment [9]; 1.02 in experiment [10]; 0.804 in experiment [11]; 0.418 in experiment [13]; 0.124 in [14]. Moreover, the composite z-score was -0.732 in experiment [15]; -0.0236 in [16]; 0.123 in experiment [17]; -0.238 in experiment [18]; 0.612 in experiment [19]; 0.963 in [20]. The values for the z-score in [4] and in [12] were -0.0027 (inactive) and -3.26, respectively.
Regarding `CC(C)[Si](C#Cc1ccc(Oc2ccccc2)cc1)(O[Si](C#Cc1ccc(Oc2ccccc2)cc1)(C(C)C)C(C)C)C(C)C`, the composite z-score in experiment [1] was 1.11; in experiment [2] it was 0.112; in experiment [3], -0.504; in [5] it was 1.37; in experiment [6] it was 0.478; in experiment [7], 0.0408. Also, the composite z-score was 0.394 in [8]; 0.687 in experiment [9]; -0.294 in [10]; 0.328 in experiment [11]; 0.567 in experiment [13]; -0.185 in [14]. Besides, the composite z-score in [15] is 0.307; in [16], 0.0561; in [17], -0.0337; in experiment [18], -0.12; in experiment [19], 0.0811; in experiment [20] it was 0.262. In addition, the z-score in experiment [4] is -0.226 (inactive); in experiment [12], 0.651.
